The campaign covered roughly 65,000 compounds. About 370 (0.57%) were called active. For the sample, actives were picked, then their nearest neighbours and some compounds at random. Unmarked numbers belong to inactive results.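 Rule for the calls: active = activation above the screen-wide mean activation plus 3 SD (cut at about 19% in these data); inactive = the rest.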

The target of this assay is 5-hydroxytryptamine receptor 1A (Homo sapiens) (UniProt P08908). The assay can be described thus: human 5-HT1a receptor agonists, primary screen, cell-based, CHO, Ga15 NFAT-bla reporter (AID 567).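 Note: 0% = DMSO wells and 100% = 5-CT at EC100.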 The following applies: CHO 5-HT1a Ga15 NFAT-bla reporter, FRET ratio; at 10 µM; active compounds read high; 0% basal, 100% maximal reference agonist.
5-hydroxytryptamine receptor 1A (Homo sapiens), sequence (P08908 whole entry, looked up): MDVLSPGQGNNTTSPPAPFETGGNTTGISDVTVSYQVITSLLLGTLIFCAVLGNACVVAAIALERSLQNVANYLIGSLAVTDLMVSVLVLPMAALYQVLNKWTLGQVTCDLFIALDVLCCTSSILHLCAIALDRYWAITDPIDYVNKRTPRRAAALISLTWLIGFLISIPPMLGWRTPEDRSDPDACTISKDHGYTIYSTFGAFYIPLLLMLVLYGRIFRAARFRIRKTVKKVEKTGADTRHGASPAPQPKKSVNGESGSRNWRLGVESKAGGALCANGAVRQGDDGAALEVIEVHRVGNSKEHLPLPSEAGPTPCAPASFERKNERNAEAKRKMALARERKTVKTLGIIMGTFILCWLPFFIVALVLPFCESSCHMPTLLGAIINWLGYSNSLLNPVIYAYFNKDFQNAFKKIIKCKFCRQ
As to `CC(C)NS(=O)(=O)c1ccc(CCC(=O)N2CCOCC2)cc1`, the activation was -3.1%.

`O=C(CSc1ncccn1)NC(=O)NCc1ccccc1`: the activation is -2.73%.

Turning to `CN(C)/C=C1/Nc2ccccc2C1=O`, the activation was -1.11%.

Consider `CCCC(=O)Nc1ccccc1N1CCN(C(=O)c2ccccc2)CC1`, for which the activation was 0.59%.

Take `O=C(c1ccc(-n2cnnn2)cc1)N1CCN(C(c2ccccc2)c2ccccc2)CC1`: the activation is -2.96%.

Consider `CCOc1ccc2[nH]c(=O)c(C(c3nnnn3CCOC)N3CCOCC3)cc2c1` (configuration not stated), for which the activation is -1.3%.

Take `O=C(c1cccs1)N1CCCC(c2nc(-c3ccc(F)cc3)no2)C1` (configuration not stated): the activation is -1.69%.

With `CCOC(=O)C(C)Oc1cccc2c(=O)n(CC(=O)N3CCc4ccccc43)ccc12` (configuration not stated), the activation is -0.82%.

With `COc1ccccc1N1CC(O)=C(c2nc3ccccc3s2)C1=N`, the activation is -3.98%.

As to `O=C1CCC(Cc2ccccc2)N1` (configuration not stated), the activation was -0.21%.

`CCOC(=O)NC(C(F)(F)F)(C(F)(F)F)P(=O)(c1ccccc1)c1ccccc1`: the activation is -0.98%.

As for `Cc1noc(COc2ccccc2OCC(O)CNC(C)(C)C)n1` (configuration not stated), the activation is 2.09%.

As to `CC1CCN(C(=O)Cn2cc(C(=O)c3ccco3)c3ccccc32)CC1`, the activation was -0.71%.

Regarding `CC1=C(C(=O)OCc2ccccc2)C(c2ccco2)n2ncnc2N1` (configuration not stated), the activation is 2.82%.

For the molecule `N#Cc1ccc(CSc2nnc(-c3ccccn3)n2-c2ccc(Cl)cc2)cc1`, the activation was 0.34%.

As to `CCOC(=O)Cn1c(=O)oc2cc(S(=O)(=O)N(C)Cc3ccco3)ccc21`, the activation is -3.37%.

Take `CCC1CCCCN1C(=O)Nc1cccc(NC(=O)N2CCCCC2CC)c1` (configuration not stated): the activation was -2.03%.

Regarding `CC(=O)NS(=O)(=O)c1ccccc1`, the activation was -2.33%.

In the case of `O=S(=O)(Nc1ccccn1)c1ccc(Oc2ccccc2)cc1`, the activation is 0.59%.

For the molecule `C=C(Br)Cn1c(CCCC)nc2ccccc21`, the activation was 0.52%.

Regarding `COc1cccc(-n2c(Cc3cc(=O)[nH]c(=O)[nH]3)nnc2SCC(=O)Nc2ccccc2)c1`, the activation was -5.6%.

`O=C(Cn1cnc2c(nnn2Cc2ccc(F)cc2)c1=O)NCc1ccc2c(c1)OCO2`: the activation is -1.47%.

`O=C(CCCn1c(=O)[nH]c2cc(Cl)ccc2c1=O)NCCN1CCN(c2ccccc2)CC1`: the activation was -0.6%.

On to `CC(C)N1C(=O)C2C(C(=O)NC3CCCCC3)C3C=CC2(O3)C1C(=O)NC1CCCC1` (configuration not stated), for which the activation was -3.66%.

With `Cc1cc(NC(=O)c2cnn3cccnc23)n(-c2ccccc2)n1`, the activation is 1.07%.

Take `COc1ccc(Cn2c(=O)sc3ccccc32)cc1OC`: the activation is 1.04%.

With `N#CNC1=NCN(CCc2ccccc2)CN1`, the activation is -0.74%.

With `CCN1CCN(Cc2nc3c(c(=O)n(C)c(=O)n3C)n2CC(=O)c2ccccc2)CC1`, the activation is -1.47%.

Take `O=C(CCn1c(=S)[nH]c2ccccc2c1=O)NCCCN1CCCC1=O`: the activation is -0.9%.

Regarding `O=C(Nc1cc(N2CCOCC2)ncn1)NC1(C(F)(F)F)Oc2ccc(Cl)cc2O1` (configuration not stated), the activation is -2.08%.

As to `O=C(CSC1=NCCS1)Nc1nc(-c2ccccc2)cs1`, the activation was -0.71%.

Regarding `C=CCn1c(N)c(S(=O)(=O)c2cccs2)c2nc3ccccc3nc21`, the activation was -0.33%.

For `Cc1ccc(CNC(=O)CN2CCN(Cc3ccc(Cl)cc3)C2=O)cc1`, the activation is 0.67%.

Take `COC(=O)c1ccc(C2NC(=O)NC(C)=C2C(=O)N(C)C)cc1` (configuration not stated): the activation is -3.69%.

With `CCn1c(-c2cc(OC)ccc2OC)csc1=Nc1c(C)n(C)n(-c2ccccc2)c1=O`, the activation was -3.67%.

With `CCOC(=O)c1cc2cc(-c3c(C(=O)OCC)oc4cc(O)cc(O)c4c3=O)ccc2o1`, the activation was 20.4% (active).

Regarding `O=C(O)CCCC(=O)Nc1ccccc1-n1ccnc1`, the activation is -6.2%.

For `COc1ccc(-c2nn(-c3ccccc3)cc2C(=O)Nc2nc(CC(C)=O)ns2)cc1`, the activation was 59.1% (active).

On to `O=C(COC(=O)CCc1c[nH]c(=O)[nH]1)Nc1ccccc1Cl`, for which the activation is -0.97%.

On to `CCn1c(CNC(=O)c2ccc(OC)c(OC)c2)nnc1SCC(=O)Nc1ccccc1`, for which the activation was 1.92%.

For `C=CCn1c(N)c(C(=O)OCC(C)C)c2nc3ccccc3nc21`, the activation is 0.61%.

As to `O=C1c2ccncc2C(=O)N1C1CCCCC1`, the activation is -3.22%.

As for `CCn1c(SCC(=O)Nc2cc(C)ccc2C)nnc1-c1cnccn1`, the activation was -3.82%.

`COc1ccc(F)cc1S(=O)(=O)Nc1ccc2c(c1)OCO2`: the activation was -5.74%.

With `CCOc1ccc(NS(=O)(=O)c2ccc(OCC(=O)NCCCOC)cc2)cc1`, the activation was -1.21%.

On to `CC(=O)c1cccc(S(=O)(=O)N2CCC(n3nnc4cc(F)ccc43)CC2)c1`, for which the activation was 1.45%.

Consider `Cc1[nH]c2ccc(S(N)(=O)=O)cc2c1C`, for which the activation is -0.45%.

In the case of `CCOc1ccc(Cn2nnc(C(=O)Nc3ccc(OC)cc3OC)c2N)cc1`, the activation was 3.25%.

With `CCOc1ccc2nc(SC(CC)C(=O)Nc3cc(C)on3)sc2c1` (configuration not stated), the activation is 0.42%.

As for `CC(C)CCNC(=O)C(C)N(C(=O)Cn1nnc(-c2ccc(F)cc2)n1)C1CCCC1` (configuration not stated), the activation was 0.97%.

Turning to `Cc1csc(NC(=O)NC2(C(F)(F)F)Oc3ccccc3O2)n1`, the activation is 1.56%.

Take `Cn1cc(S(=O)(=O)N2CCC(Cc3ccccc3)CC2)c(=O)n(C)c1=O`: the activation is -1.31%.

Take `CNC(=O)CSc1nnc(CCc2ccccc2)n1-c1ccccc1`: the activation is 0.04%.

With `O=c1c2cc3c(=O)n(CC4CCCO4)c(=O)c3cc2c(=O)n1CC1CCCO1` (configuration not stated), the activation was -2.73%.

As for `O=C(C1=C(O)C(=O)N(c2ncccn2)C1c1cccs1)c1ccco1` (configuration not stated), the activation is -1.27%.

With `COC(=O)c1ccc2c(=O)n(CC3CCCO3)c(=S)[nH]c2c1` (configuration not stated), the activation was 66.3% (active).

As for `CCCOc1ccc(N2CC(C(=O)Nc3ccccn3)CC2=O)cc1` (configuration not stated), the activation was -1.38%.

Turning to `CCCCC(=O)N1CC2(C)CN(C(=O)CCCC)CC(C)(C1)C2=O`, the activation is -3.12%.

With `Cn1c(=O)c(=O)n(C)c2cc(S(=O)(=O)NCCc3ccccc3)ccc21`, the activation was -2.1%.

As for `O=C(c1ccc(S(=O)(=O)N2CCOCC2)cc1)N1CCN(c2ccccc2)CC1`, the activation is -2.91%.

Take `CCn1c(SCC(=O)Nc2ccc3c(c2)OCCO3)nc2c(c1=O)SC(C)C2` (configuration not stated): the activation was 1.05%.

In the case of `O=C(CSc1nnc(-c2ccco2)o1)NCC(=O)c1ccccc1`, the activation was 0.23%.

The values above are taken from PubChem BioAssay AID567 (The Scripps Research Institute Molecular Screening Center, 2006).
